# Experimental data: the supplement of paper PMC8728848
# Shown is part of a subset that was picked to be rich in the strongest signals.
# Columns and labels:
# Assay in all cases: glycan array binding signal (z-score within array); higher = stronger binding
# Conditions in all cases: glycan notation: IUPAC condensed, linker removed
# [1] = target: Fuc(a1-2)Gal(b1-3)GalNAc(b1-4)[Neu5Ac(a2-3)]Gal(b1-4)Glc
# In short: (§1)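 From the Consortium for Functional Glycomics database, 3228 arrays were curated, keeping only those whose protein sequence was available. Binding is given as a within-array Z-score averaged across arrays sharing a protein sequence and across linkers. Negative Z-scores can be read as non-binding.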
# [2] = target: Fuc(a1-2)Gal(b1-3)GlcNAc6S
# In short: as §1
# [3] = target: Fuc(a1-2)Gal(b1-3)[Fuc(a1-4)]GlcNAc(b1-3)[Fuc(a1-3)[Gal(b1-4)]GlcNAc(b1-6)]Gal(b1-4)Glc
# In short: as §1
# Fuc(a1-2)Gal(b1-4)Glc6S = target: Fuc(a1-2)Gal(b1-4)Glc6S
# In short: as §1
# Fuc(a1-2)Gal(b1-4)GlcNAc = target: Fuc(a1-2)Gal(b1-4)GlcNAc
# In short: as §1
# [4] = target: Fuc(a1-2)Gal(b1-4)GlcNAc(b1-2)Man(a1-3)[Fuc(a1-2)Gal(b1-4)GlcNAc(b1-2)Man(a1-6)]Man(b1-4)GlcNAc(b1-4)[Fuc(a1-6)]GlcNAc
# In short: as §1
# [5] = target: Fuc(a1-2)Gal(b1-4)GlcNAc(b1-3)Gal(b1-4)GlcNAc
# In short: as §1
# [6] = target: Fuc(a1-2)Gal(b1-4)[Fuc(a1-3)]GlcNAc(b1-3)GalNAc
# In short: as §1
# [7] = target: Fuc(a1-2)[Gal(a1-3)]Gal(b1-4)[Fuc(a1-3)]Glc
# In short: as §1
# [8] = target: Fuc(a1-2)[GalNAc(a1-3)]Gal(b1-4)Glc
# In short: as §1
# [9] = target: Fuc(a1-2)[GalNAc(a1-3)]Gal(b1-4)GlcNAc(b1-2)Man(a1-3)[Fuc(a1-2)[GalNAc(a1-3)]Gal(b1-4)GlcNAc(b1-2)Man(a1-6)]Man(b1-4)GlcNAc(b1-4)[Fuc(a1-6)]GlcNAc
# In short: as §1
# [10] = target: Fuc(a1-2)[GalNAc(a1-3)]Gal(b1-4)GlcNAc(b1-6)GalNAc
# In short: as §1
# [11] = target: Fuc(a1-2)[GalNAc(a1-3)]Gal(b1-4)[Fuc(a1-3)]GlcNAc
# In short: as §1
# [12] = target: Fuc(a1-2)[GalNAc(a1-3)]Gal(b1-4)[Fuc(a1-3)]GlcNAc(b1-3)GalNAc
# In short: as §1
# [13] = target: Fuc(a1-3)[Gal(b1-4)]GlcNAc(b1-2)Man(a1-3)[Fuc(a1-3)[Gal(b1-4)]GlcNAc(b1-2)Man(a1-6)]Man(b1-4)GlcNAc(b1-4)[Fuc(a1-6)]GlcNAc
# In short: as §1
# [14] = target: Fuc(a1-3)[Gal(b1-4)]GlcNAc(b1-3)Gal(b1-4)[Fuc(a1-3)]GlcNAc(b1-3)Gal(b1-4)[Fuc(a1-3)]GlcNAc
# In short: as §1
# [15] = target: Fuc(a1-3)[Gal(b1-4)]GlcNAc6S
# In short: as §1
# [16] = target: Gal(a1-3)Gal(b1-4)[Fuc(a1-3)]GlcNAc(b1-2)Man(a1-3)[Gal(a1-3)Gal(b1-4)[Fuc(a1-3)]GlcNAc(b1-2)Man(a1-6)]Man(b1-4)GlcNAc(b1-4)GlcNAc
# In short: as §1
# [17] = target: Gal(a1-4)Gal(b1-4)GlcNAc(b1-2)Man(a1-3)[Gal(a1-4)Gal(b1-4)GlcNAc(b1-2)Man(a1-6)]Man(b1-4)GlcNAc(b1-4)GlcNAc
# In short: as §1
# [18] = target: Gal(b1-3)GlcNAc(b1-2)[Gal(b1-3)GlcNAc(b1-6)]Man(a1-6)[Gal(b1-3)GlcNAc(b1-2)Man(a1-3)]Man(b1-4)GlcNAc(b1-4)GlcNAc
# In short: as §1
# [19] = target: Gal(b1-3)GlcNAc(b1-3)Gal(b1-4)[Fuc(a1-3)]GlcNAc
# In short: as §1
# [20] = target: Gal(b1-3)GlcNAc(b1-6)Gal(b1-4)GlcNAc
# In short: as §1
# [21] = target: Gal(b1-4)GlcNAc(b1-2)Man(a1-3)[Gal(b1-4)GlcNAc(b1-2)Man(a1-6)][GlcNAc(b1-4)]Man(b1-4)GlcNAc(b1-4)[Fuc(a1-6)]GlcNAc
# In short: as §1
# [22] = target: Gal(b1-4)GlcNAc(b1-3)Gal(b1-4)GlcNAc(b1-2)[Gal(b1-4)GlcNAc(b1-3)Gal(b1-4)GlcNAc(b1-6)]Man(a1-6)[Gal(b1-4)GlcNAc(b1-3)Gal(b1-4)GlcNAc(b1-2)Man(a1-3)]Man(b1-4)GlcNAc(b1-4)GlcNAc
# In short: as §1
binder,measurement,setting,value
GS7807H-bfa-490-18-490 (Bacteroides fragilis) (protein) GNLEEMNIDPDNATQTHPKLLLTQICMNAFKRGTDGMYATKKVIQADGESADQYYKWTRGSFGYYDNLRNVQKMGEEAERVNAPVYTALTKFFRAYYFYELTLRFGDIPYSQALKGEKEEIYTPEYDAQEDVFAGILQELREADEILANDASVIDGDIIYNGNSTQWRKLINSFRLKVLMTLSNHTTVGNINIASEFKNIATNSPLMNSLADNGQLVYLDQQGNRYPQFNAQWSGYYMDDTFIQRMRERRDPRLFIFSAQTNKGKTEGKPIDDFSSYEGGDPAAPYSDAIIKVSEGTISPINDRFRTDPIVEPTMLMGYAELQQILAEAVVRGWISGNAQTYYEKGIRASFSFYETHAKDYAGYLNENAVAQYLKEPLVDFTQASGTEEQIERIIMQKYLVTFYQGNWDSFYEQLRTGYPDFRRPAGTEIPKRWMYPQGEYDNNGTNVETAITRQFGAGNDKINQATWWQKKS,glycan array binding signal (z-score),[1],-0.424
same,glycan array binding signal (z-score),[2],0.079
same,glycan array binding signal (z-score),[3],-0.223
same,glycan array binding signal (z-score),Fuc(a1-2)Gal(b1-4)Glc6S,-0.448
same,glycan array binding signal (z-score),Fuc(a1-2)Gal(b1-4)GlcNAc,-0.024
same,glycan array binding signal (z-score),[4],2.33
same,glycan array binding signal (z-score),[5],-0.786
same,glycan array binding signal (z-score),[6],0.672
same,glycan array binding signal (z-score),[7],-0.426
same,glycan array binding signal (z-score),[8],-0.704
same,glycan array binding signal (z-score),[9],0.217
same,glycan array binding signal (z-score),[10],-0.479
same,glycan array binding signal (z-score),[11],0.449
same,glycan array binding signal (z-score),[12],0.984
same,glycan array binding signal (z-score),[13],1.38
same,glycan array binding signal (z-score),[14],0.166
same,glycan array binding signal (z-score),[15],-0.707
same,glycan array binding signal (z-score),[16],1.36
same,glycan array binding signal (z-score),[17],6.27
same,glycan array binding signal (z-score),[18],2.29
same,glycan array binding signal (z-score),[19],0.374
same,glycan array binding signal (z-score),[20],9.32
same,glycan array binding signal (z-score),[21],-0.8
same,glycan array binding signal (z-score),[22],11.2
